# Data: publication PMC7862700, “An all-to-all approach to the identification of sequence-specific readers for epigenetic DNA modifications on cytosine”
# Tests used:
# Assay in all cases: DAPPL (digital affinity profiling via proximity ligation, sequencing); 10 mM Tris-HCl pH 7.5, 50 mM NaCl, 1 mM DTT, 4% glycerol, room temperature, 30 min; GST-TFs on glutathione beads, 16-mer random dsDNA library, 0.1% formaldehyde crosslink after washing; high values mean tight binding
# Details in all cases: protein: recombinant; tags: N-terminal GST; dsDNA, one strand shown
# ELK1 = target: T1, ELK1 (Homo sapiens, UniProt P19419 1-428)
# T1 sequence: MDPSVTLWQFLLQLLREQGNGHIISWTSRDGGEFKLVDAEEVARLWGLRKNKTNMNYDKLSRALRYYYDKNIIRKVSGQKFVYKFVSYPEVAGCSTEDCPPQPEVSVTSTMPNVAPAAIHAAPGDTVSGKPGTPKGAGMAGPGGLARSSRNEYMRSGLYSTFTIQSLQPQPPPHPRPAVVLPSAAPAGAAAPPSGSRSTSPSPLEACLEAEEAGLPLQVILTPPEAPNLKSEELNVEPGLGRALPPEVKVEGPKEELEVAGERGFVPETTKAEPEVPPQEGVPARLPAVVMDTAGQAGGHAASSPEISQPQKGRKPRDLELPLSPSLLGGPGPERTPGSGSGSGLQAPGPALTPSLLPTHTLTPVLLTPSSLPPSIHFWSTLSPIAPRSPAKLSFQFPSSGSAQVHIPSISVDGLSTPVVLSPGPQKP
# Outline: (§1)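 A tag-only sample was pooled with DNA-barcoded human transcription factors that had been expressed in yeast as GST fusions and captured on glutathione beads. The pools were incubated for 30 min at room temperature with 200 nmole of a random double-stranded 16-mer DNA library in Tris/NaCl/DTT/glycerol buffer, then washed, crosslinked with 0.1% formaldehyde, proximity-ligated (BsaI/T4 ligase, 1 h, 37 °C), PCR-amplified and sequenced on an Illumina NextSeq500. Binding signal is each hexamer's read frequency for a factor divided by its frequency for the tag-only sample.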
# GABPA = target: T2, GABPA (Homo sapiens, UniProt Q06546 1-454)
# T2 sequence: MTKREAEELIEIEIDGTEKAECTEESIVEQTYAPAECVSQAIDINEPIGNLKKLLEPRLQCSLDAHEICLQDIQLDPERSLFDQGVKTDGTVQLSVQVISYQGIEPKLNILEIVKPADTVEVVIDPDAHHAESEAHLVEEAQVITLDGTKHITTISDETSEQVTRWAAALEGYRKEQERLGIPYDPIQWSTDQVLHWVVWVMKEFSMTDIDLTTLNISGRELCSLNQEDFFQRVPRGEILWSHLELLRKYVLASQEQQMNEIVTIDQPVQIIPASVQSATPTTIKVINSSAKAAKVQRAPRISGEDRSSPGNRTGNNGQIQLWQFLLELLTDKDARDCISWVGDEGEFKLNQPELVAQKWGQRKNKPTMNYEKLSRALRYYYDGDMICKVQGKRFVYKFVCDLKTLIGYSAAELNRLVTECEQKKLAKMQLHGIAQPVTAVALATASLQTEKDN
# Outline: as §1
# ERG = target: T3, ERG (Homo sapiens, UniProt P11308 1-479)
# T3 sequence: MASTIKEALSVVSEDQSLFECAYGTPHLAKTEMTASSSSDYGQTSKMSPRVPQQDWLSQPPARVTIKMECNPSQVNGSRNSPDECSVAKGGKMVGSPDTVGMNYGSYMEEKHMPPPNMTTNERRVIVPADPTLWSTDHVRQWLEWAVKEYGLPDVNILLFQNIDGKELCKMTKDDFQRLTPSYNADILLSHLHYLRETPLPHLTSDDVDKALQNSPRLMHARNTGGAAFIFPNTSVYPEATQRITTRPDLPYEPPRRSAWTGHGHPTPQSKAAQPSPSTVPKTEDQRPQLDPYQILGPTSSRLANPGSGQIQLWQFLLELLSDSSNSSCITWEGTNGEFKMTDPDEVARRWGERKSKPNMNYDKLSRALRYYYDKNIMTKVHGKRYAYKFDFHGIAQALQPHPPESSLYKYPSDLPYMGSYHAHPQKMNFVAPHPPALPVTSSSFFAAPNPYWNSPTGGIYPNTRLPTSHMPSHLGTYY
# Outline: as §1
# ELF1 = ELF1 (Homo sapiens, UniProt P32519 1-619)
# Outline: as §1
# SPIB = SPIB (Homo sapiens, UniProt Q01892 1-262)
# Outline: as §1
# FEV = target: T4, FEV (Homo sapiens, UniProt Q99581 1-238)
# T4 sequence: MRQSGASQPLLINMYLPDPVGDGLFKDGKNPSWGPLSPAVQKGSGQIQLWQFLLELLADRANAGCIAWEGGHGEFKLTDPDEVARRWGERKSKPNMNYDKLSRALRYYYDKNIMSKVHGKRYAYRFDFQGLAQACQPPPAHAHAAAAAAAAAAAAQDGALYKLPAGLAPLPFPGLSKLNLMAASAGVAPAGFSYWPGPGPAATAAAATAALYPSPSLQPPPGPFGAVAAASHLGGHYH
# Outline: as §1
# ETV5 = ETV5 (Homo sapiens, UniProt P41161 1-510)
# Outline: as §1
# ELF4 = ELF4 (Homo sapiens, UniProt Q99607 1-663)
# Outline: as §1
# ELK4 = target: T5, ELK4 (Homo sapiens, UniProt P28324-2 1-405)
# T5 sequence: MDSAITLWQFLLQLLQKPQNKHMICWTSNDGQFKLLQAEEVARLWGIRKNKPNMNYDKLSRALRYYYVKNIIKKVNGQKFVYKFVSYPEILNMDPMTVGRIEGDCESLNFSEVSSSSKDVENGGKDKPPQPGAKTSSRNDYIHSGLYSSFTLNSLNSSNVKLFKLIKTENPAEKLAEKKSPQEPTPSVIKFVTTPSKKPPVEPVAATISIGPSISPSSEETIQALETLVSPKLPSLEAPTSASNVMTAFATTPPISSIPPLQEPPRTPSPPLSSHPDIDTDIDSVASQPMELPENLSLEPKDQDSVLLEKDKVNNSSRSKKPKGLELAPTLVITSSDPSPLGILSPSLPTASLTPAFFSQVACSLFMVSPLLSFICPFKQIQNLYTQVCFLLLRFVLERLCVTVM
# Outline: as §1
# ETV2 = target: T6, ETV2 (Homo sapiens, UniProt O00321 1-342)
# T6 sequence: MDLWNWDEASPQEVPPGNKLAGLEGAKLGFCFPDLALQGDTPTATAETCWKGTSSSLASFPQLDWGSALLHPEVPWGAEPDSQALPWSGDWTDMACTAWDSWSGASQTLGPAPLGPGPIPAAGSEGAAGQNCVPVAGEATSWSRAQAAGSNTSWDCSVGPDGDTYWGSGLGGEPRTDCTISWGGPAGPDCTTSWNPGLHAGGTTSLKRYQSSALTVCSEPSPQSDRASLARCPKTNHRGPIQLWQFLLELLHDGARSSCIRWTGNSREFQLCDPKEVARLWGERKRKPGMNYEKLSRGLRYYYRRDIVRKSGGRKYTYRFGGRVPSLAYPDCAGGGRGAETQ
# Outline: as §1
# ELF3 = target: T7, ELF3 (Homo sapiens, UniProt P78545 1-371)
# T7 sequence: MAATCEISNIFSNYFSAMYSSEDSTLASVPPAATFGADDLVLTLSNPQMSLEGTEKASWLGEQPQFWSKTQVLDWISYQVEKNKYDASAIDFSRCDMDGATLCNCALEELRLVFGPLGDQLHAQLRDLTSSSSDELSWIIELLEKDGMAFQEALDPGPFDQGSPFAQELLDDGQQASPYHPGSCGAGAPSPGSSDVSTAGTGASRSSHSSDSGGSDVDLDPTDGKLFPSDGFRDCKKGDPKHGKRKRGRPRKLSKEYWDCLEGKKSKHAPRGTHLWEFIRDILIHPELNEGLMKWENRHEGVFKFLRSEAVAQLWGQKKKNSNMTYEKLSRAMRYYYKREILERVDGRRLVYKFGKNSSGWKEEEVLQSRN
# Outline: as §1
# ETV1 = ETV1 (Homo sapiens, UniProt P50549 1-477)
# Outline: as §1
# ERF = target: T8, ERF (Homo sapiens, UniProt P50548 1-548)
# T8 sequence: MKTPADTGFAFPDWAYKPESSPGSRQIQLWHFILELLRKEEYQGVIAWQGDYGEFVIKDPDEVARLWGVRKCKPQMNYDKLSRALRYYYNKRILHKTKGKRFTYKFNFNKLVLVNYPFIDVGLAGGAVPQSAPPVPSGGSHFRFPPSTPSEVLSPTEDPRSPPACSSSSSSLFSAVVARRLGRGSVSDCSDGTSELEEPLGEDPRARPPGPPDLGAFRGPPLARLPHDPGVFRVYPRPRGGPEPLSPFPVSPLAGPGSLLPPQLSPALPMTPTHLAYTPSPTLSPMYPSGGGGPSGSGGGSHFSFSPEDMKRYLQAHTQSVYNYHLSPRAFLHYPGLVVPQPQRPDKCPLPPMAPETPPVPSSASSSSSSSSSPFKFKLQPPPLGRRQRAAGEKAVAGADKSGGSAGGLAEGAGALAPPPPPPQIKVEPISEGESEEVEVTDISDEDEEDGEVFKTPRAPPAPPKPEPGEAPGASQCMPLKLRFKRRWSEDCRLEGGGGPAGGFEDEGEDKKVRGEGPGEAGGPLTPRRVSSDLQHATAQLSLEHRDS
# Outline: as §1
# ETV3L = target: T9, ETV3L (Homo sapiens, UniProt Q6ZN32 1-361)
# T9 sequence: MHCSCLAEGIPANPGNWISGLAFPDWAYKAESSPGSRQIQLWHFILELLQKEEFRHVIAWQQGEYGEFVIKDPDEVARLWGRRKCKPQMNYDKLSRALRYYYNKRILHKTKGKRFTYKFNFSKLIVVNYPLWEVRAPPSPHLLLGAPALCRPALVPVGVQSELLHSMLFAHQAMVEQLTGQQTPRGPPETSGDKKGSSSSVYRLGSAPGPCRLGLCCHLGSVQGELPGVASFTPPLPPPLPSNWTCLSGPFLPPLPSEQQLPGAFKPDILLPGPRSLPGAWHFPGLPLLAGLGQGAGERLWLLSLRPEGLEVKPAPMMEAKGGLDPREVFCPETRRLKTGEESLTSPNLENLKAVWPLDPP
# Outline: as §1
# ETS2 = target: T10, ETS2 (Homo sapiens, UniProt P15036 1-469)
# T10 sequence: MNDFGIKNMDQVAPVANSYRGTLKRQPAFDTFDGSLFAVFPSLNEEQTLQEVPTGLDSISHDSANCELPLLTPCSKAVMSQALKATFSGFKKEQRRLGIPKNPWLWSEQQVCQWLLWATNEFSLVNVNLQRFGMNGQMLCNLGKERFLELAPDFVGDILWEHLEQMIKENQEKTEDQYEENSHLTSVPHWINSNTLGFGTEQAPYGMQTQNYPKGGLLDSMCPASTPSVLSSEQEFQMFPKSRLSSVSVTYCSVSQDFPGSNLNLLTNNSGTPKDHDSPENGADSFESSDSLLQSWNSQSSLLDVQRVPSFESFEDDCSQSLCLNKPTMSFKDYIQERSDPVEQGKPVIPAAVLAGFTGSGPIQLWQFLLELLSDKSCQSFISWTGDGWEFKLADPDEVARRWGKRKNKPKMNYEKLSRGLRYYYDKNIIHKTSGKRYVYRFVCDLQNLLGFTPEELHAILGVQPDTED
# Outline: as §1
# SPDEF = target: T11, SPDEF (Homo sapiens, UniProt O95238 1-335)
# T11 sequence: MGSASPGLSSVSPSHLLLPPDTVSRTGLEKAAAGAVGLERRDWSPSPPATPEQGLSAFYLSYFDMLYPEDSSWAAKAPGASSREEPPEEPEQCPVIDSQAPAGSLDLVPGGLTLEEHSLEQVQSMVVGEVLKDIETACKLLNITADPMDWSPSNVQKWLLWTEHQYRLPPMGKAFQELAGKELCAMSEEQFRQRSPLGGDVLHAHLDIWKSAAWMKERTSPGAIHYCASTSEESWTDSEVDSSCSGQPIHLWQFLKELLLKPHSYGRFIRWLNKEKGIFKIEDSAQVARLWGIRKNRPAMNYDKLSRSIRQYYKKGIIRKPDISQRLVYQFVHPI
# Outline: as §1
# ETV7 = target: T12, ETV7 (Homo sapiens, UniProt Q9Y603 1-341)
# T12 sequence: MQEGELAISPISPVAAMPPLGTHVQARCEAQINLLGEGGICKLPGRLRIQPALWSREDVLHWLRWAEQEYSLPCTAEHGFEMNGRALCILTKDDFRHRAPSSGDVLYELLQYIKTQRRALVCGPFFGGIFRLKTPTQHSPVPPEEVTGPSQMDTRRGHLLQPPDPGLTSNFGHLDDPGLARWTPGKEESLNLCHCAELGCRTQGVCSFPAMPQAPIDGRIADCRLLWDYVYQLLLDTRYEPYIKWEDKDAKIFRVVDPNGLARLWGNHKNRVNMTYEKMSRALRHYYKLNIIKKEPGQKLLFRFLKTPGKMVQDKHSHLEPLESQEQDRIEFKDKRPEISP
# Outline: as §1
# ETV3 = target: T13, ETV3 (Homo sapiens, UniProt P41162-2 1-143)
# T13 sequence: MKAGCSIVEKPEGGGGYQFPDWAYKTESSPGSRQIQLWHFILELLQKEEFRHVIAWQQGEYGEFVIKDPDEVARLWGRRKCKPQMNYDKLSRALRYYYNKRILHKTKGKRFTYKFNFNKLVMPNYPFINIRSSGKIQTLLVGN
# Outline: as §1
# ETV6 = ETV6 (Homo sapiens, UniProt P41212 1-452)
# Outline: as §1
# Chain of ELF1 (P32519 whole entry): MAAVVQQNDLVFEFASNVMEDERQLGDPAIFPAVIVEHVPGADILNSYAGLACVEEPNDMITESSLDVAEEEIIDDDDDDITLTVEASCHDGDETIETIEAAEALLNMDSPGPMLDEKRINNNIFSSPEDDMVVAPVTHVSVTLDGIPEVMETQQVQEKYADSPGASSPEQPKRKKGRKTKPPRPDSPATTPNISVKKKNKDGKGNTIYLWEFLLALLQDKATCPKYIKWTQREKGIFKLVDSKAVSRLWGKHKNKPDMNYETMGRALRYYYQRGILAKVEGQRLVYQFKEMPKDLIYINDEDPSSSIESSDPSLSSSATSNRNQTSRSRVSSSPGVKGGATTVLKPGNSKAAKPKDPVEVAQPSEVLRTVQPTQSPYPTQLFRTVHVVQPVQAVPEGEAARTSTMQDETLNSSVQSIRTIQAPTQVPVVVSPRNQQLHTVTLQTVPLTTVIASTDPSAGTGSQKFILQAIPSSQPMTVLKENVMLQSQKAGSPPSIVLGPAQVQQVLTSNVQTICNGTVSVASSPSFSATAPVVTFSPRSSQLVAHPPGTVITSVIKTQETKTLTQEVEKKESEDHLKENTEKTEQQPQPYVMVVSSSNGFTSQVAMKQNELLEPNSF
# Chain of ELF4 (Q99607 whole entry): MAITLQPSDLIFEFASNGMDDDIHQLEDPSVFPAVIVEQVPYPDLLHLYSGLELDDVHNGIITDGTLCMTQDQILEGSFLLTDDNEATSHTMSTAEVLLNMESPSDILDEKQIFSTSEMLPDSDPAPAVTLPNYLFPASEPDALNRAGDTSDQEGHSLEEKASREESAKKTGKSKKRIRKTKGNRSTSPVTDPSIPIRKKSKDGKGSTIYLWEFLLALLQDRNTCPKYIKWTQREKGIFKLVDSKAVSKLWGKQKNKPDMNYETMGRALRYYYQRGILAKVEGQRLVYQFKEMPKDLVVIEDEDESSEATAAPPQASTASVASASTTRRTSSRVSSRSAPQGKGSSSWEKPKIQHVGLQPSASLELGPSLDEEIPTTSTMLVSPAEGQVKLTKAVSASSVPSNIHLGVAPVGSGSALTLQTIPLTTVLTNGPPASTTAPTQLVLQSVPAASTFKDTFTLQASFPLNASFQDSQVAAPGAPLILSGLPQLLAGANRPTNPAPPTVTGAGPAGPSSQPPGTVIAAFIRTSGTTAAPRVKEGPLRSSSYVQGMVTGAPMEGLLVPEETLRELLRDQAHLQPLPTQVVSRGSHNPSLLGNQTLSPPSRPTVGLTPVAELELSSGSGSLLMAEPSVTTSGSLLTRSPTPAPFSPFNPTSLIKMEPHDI
# Chain of ETV1 (P50549 whole entry): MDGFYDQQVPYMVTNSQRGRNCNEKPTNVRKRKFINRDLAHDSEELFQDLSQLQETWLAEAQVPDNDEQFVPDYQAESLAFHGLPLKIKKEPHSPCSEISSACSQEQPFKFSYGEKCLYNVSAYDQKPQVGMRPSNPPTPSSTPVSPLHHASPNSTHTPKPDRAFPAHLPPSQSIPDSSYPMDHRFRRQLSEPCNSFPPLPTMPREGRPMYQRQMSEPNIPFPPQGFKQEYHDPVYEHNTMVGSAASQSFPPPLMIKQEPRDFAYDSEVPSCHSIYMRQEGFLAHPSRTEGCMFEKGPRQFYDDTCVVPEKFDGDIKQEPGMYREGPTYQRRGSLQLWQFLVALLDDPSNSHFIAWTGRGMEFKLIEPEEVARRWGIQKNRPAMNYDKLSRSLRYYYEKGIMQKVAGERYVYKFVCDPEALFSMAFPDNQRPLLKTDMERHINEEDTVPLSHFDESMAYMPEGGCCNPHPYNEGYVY
# Chain of ETV5 (P41161 whole entry): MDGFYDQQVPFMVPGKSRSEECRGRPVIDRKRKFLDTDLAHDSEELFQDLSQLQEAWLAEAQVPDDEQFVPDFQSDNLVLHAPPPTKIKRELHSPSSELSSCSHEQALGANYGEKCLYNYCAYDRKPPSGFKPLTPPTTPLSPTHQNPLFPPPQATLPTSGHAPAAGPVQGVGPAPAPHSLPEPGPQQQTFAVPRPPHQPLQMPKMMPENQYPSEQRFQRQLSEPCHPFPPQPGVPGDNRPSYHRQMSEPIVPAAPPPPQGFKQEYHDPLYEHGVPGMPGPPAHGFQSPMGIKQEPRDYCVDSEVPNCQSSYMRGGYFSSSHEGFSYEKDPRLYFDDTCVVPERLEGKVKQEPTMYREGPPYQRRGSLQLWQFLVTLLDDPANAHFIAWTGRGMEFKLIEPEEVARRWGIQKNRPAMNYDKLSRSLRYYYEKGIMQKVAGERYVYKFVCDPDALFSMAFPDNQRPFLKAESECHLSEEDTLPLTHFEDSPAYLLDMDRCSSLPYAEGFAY
# Chain of ETV6 (P41212 whole entry): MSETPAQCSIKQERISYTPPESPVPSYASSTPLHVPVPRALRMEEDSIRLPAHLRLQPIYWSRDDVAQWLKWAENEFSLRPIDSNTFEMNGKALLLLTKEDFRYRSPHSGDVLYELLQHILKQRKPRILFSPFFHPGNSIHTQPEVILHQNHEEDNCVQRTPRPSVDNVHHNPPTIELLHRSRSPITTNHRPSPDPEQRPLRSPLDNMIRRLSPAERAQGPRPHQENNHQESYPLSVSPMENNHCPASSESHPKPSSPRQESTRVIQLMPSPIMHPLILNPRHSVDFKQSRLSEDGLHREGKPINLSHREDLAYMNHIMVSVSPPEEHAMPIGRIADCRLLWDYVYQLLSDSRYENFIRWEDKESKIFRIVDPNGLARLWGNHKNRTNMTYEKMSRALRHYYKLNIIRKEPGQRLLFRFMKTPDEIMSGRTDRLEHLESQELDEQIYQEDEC
# Chain of SPIB (Q01892 whole entry): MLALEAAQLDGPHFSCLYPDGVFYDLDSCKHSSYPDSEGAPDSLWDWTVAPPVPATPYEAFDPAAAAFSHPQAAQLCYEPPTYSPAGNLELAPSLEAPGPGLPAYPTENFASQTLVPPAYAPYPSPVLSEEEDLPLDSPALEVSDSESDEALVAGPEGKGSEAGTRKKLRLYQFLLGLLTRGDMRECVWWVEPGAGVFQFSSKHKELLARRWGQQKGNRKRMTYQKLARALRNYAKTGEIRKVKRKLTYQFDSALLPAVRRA
sequence,measurement,setting,value
ATCAAA,binding signal,ELK1,"1.05 fold enrichment (6-mer frequency, TF over GST control)"
same,binding signal,GABPA,"1.13 fold enrichment (6-mer frequency, TF over GST control)"
same,binding signal,ERG,"1.11 fold enrichment (6-mer frequency, TF over GST control)"
same,binding signal,ELF1,"1.07 fold enrichment (6-mer frequency, TF over GST control)"
same,binding signal,SPIB,"1.02 fold enrichment (6-mer frequency, TF over GST control)"
same,binding signal,FEV,"1.03 fold enrichment (6-mer frequency, TF over GST control)"
same,binding signal,ETV5,"1.06 fold enrichment (6-mer frequency, TF over GST control)"
same,binding signal,ELF4,"1.12 fold enrichment (6-mer frequency, TF over GST control)"
same,binding signal,ELK4,"1.1 fold enrichment (6-mer frequency, TF over GST control)"
same,binding signal,ETV2,"1.11 fold enrichment (6-mer frequency, TF over GST control)"
same,binding signal,ELF3,"1.04 fold enrichment (6-mer frequency, TF over GST control)"
same,binding signal,ETV1,"1.15 fold enrichment (6-mer frequency, TF over GST control)"
same,binding signal,ERF,"1.08 fold enrichment (6-mer frequency, TF over GST control)"
same,binding signal,ETV3L,"1.08 fold enrichment (6-mer frequency, TF over GST control)"
same,binding signal,ETS2,"1.07 fold enrichment (6-mer frequency, TF over GST control)"
same,binding signal,SPDEF,"1.06 fold enrichment (6-mer frequency, TF over GST control)"
same,binding signal,ETV7,"1.1 fold enrichment (6-mer frequency, TF over GST control)"
same,binding signal,ETV3,"1.01 fold enrichment (6-mer frequency, TF over GST control)"
same,binding signal,ETV6,"1.07 fold enrichment (6-mer frequency, TF over GST control)"
